Most compounds without a hit are left out; they make up all but 1.3% or so of the library.
AMA1 RON2 block: inhibitors of Plasmodium falciparum AMA1-RON2 interaction | AlphaScreen AMA1-biotinylated RON2 peptide binding | hit rate 0.2% among 360,000 | Potency, µM (top dose mostly 58.2 µM), most hits filed as inhibitors; further: nearly all actives have a fitted effect of over 45% in size
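AMA1 (3D7) with his tag at 25 nM final met compounds first, then biotinylated RON2 peptide at 25 nM; detection used donor plus acceptor beads, 10 µg/mL apiece, read by AlphaScreen after 30 min at room temperature.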
LmPK inhibitor: blocks Leishmania mexicana pyruvate kinase activity | Potency, µM (doses to about 57.5 µM), hits mostly inhibitors | AID 1721 | purified LmPK, Kinase-Glo ATP luminescence, 1 h | Q27686 | hit rate 0.37% among 290,000
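Purified LmPK (0.1 nM) with 0.5 mM PEP and 0.1 mM ADP in imidazole buffer pH 7.2 with MgCl2/KCl, 1 h at room temperature. ATP formed was read by luciferase luminescence and normalized to no-enzyme and uninhibited controls.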
Giardia FBPA inh: Giardia lamblia aldolase inhibition. Potency, µM (highest dose often 59.6 µM), usual class: inhibitors. purified Giardia FBPA. hit rate 0.71% among 290,000; further: nearly all actives have a fitted effect of over 55% in size
Target sequence (A8B2U2 whole entry, looked up): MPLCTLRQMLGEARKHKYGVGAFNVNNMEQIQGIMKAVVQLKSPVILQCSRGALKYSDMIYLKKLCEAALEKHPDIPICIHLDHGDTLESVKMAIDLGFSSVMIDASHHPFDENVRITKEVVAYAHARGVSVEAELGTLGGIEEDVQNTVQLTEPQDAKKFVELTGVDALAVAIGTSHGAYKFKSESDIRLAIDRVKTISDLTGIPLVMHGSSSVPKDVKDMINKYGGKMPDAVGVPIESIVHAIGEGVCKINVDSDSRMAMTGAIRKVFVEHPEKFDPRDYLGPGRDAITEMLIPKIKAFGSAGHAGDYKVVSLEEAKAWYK
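Giardia FBPA (40 nM reagent) was preincubated 10 min at RT with compound (up to 57.5 uM final), then substrate plus GAPDH/TPI/NAD/arsenate coupling system with diaphorase/resazurin was added; resorufin fluorescence (525/598 nm) was read after 20 min.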
AmpC no deterg: blocks E. coli AmpC beta-lactamase in detergent-free assay. hit rate 0.52% among 330,000. Potency, µM (top dose mostly 57.1 µM), most hits filed as inhibitors. AmpC nitrocefin hydrolysis, absorbance 480 nm, 0.0001% Triton; further: nearly all actives have a fitted effect of over 20% in size
Target sequence (P00811 whole entry, looked up): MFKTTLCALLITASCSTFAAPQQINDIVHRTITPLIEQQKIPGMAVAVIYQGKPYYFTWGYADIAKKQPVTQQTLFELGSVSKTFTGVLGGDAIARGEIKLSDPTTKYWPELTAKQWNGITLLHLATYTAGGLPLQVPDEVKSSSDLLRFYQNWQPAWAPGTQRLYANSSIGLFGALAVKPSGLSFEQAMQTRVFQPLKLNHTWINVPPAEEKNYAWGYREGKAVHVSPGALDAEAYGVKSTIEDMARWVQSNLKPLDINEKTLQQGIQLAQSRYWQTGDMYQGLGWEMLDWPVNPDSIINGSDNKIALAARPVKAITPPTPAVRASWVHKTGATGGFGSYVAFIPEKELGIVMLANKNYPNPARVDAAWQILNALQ
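AmpC (5.3 nM in the dispensed reagent) in 20 mM phosphate pH 7.0 with 0.01% (detergent screen) or 0.0001% Triton X-100 was preincubated with compounds for 15 min at room temperature. Nitrocefin was then added from an 800 uM solution, and hydrolysis was followed at 480 nm.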
AmpC inh detg: inhibitors of E. coli AmpC beta-lactamase with detergent; AmpC hydrolysis of nitrocefin, absorbance 480 nm, 0.01% Triton; AID 485294; hit rate 0.041% among 370,000; Potency, µM (titrated, usually from 114 µM), usual class: inhibitors; further: nearly all actives have a fitted effect of over 25% in size
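20 mM phosphate pH 7.0 + 0.01% (detergent screen) or 0.0001% Triton X-100; 5.3 nM AmpC reagent; cpd preinc 15 min RT; nitrocefin (800 uM stock) to start; A480 q20 s × 4 min; Activity was normalised to no-enzyme and no-compound control wells.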
A number is an active result; ! = a repeat was not active. The call rests on the fitted dose curve; in most records, active means well fitted curve in the direction sought with a large enough effect; inconclusive means small, poorly fitted or top-dose-only effect, or another doubt; inactive means no such curve, though single readings can be large; an effect the other way counts as inactive or inconclusive.

How did COc1cccc(CNCCSc2nnnn2C)c1OCc1ccc(Cl)cc1 do in these assays?
AmpC inh detg: inactive

How did COC(=O)c1ccccc1NC(=O)NCCc1c(C)nn(C)c1C do in these assays?
AmpC inh detg: inactive

Results for O=C(O)C1(C(=O)O)CCC1.[NH2-].[NH2-].[Pt+2] ?
Giardia FBPA inh: 14.1µM

Results for O=C(O)CCNc1cc2ccccc2cc1C(=O)O ?
AMA1 RON2 block: inactive; LmPK inhibitor: inactive; Giardia FBPA inh: 4.46µM; AmpC no deterg: inactive; AmpC inh detg: inconclusive

How did O=C(O)CCCCC1CCSS1 (configuration not stated) do in these assays?
AMA1 RON2 block: inactive; LmPK inhibitor: inactive; Giardia FBPA inh: inactive; AmpC no deterg: 15.8µM; AmpC inh detg: 50.1µM

What do the screens show for `CCN1C(=O)/C(=C2/C=Cc3cc(C)ccc3N2CC)N(C)C1=S`?
AMA1 RON2 block: inactive; LmPK inhibitor: 14.1µM; Giardia FBPA inh: inactive; AmpC no deterg: inactive; AmpC inh detg: inactive

How did COc1cc(/C=N/n2nnnc2N)ccc1OCc1c(C)no[n+]1[O-] do in these assays?
AMA1 RON2 block: inactive; LmPK inhibitor: inactive; Giardia FBPA inh: inactive; AmpC no deterg: inactive; AmpC inh detg: inactive

Results for COc1cc2cc(CN(Cc3nnnn3Cc3ccco3)C3CCCCC3)c(=O)[nH]c2cc1OC ?
AMA1 RON2 block: inactive; LmPK inhibitor: inactive; Giardia FBPA inh: 10µM; AmpC no deterg: inactive; AmpC inh detg: inconclusive

How did COc1ccccc1NC(=S)N(CCc1c(C)[nH]c2ccccc12)Cc1cccs1 do in these assays?
AMA1 RON2 block: inactive; LmPK inhibitor: inactive; Giardia FBPA inh: inactive; AmpC no deterg: 40µM; AmpC inh detg: inconclusive

How did COc1ccccc1OCc1ccc(C(=O)NCc2ccco2)o1 do in these assays?
AMA1 RON2 block: inactive; LmPK inhibitor: inactive; Giardia FBPA inh: inactive; AmpC no deterg: 0.28µM; AmpC inh detg: inactive

Results for COc1ccc(C(=O)O/N=C(\C)c2nccs2)cc1 ?
AMA1 RON2 block: inactive; LmPK inhibitor: 7.9µM; Giardia FBPA inh: inactive; AmpC no deterg: inactive; AmpC inh detg: inactive

How did O=C(CSc1ccc(-c2nc3ccccc3[nH]2)cn1)Nc1ccc2c(c1)OCCO2 do in these assays?
AMA1 RON2 block: inactive; LmPK inhibitor: inactive; Giardia FBPA inh: inactive; AmpC no deterg: 0.562µM; AmpC inh detg: inactive

What do the screens show for `C[C@@H]1C(=O)O[C@H]2[C@H](O)[C@@]34[C@H]5CC(C(C)(C)C)[C@]36[C@H](OC(=O)[C@H]6O)O[C@]4(C(=O)O5)[C@@]12O` (some centres not stated)?
Giardia FBPA inh: inactive

How did CCN(CC)CCCN(Cc1cc2cc3c(cc2[nH]c1=O)OCO3)C(=O)Nc1ccccc1OC do in these assays?
AMA1 RON2 block: inactive; LmPK inhibitor: inactive; Giardia FBPA inh: inactive; AmpC no deterg: 0.398µM; AmpC inh detg: inactive

How did COc1ccc2[nH]c(C)c(CCN(Cc3cccs3)C(=S)Nc3ccccc3)c2c1 do in these assays?
AMA1 RON2 block: inactive; LmPK inhibitor: inactive; Giardia FBPA inh: inconclusive; AmpC no deterg: inactive; AmpC inh detg: inconclusive

How did Cc1ccccc1OCC(O)Cn1c2ccccc2c2ccccc21 (configuration not stated) do in these assays?
AMA1 RON2 block: inactive; LmPK inhibitor: inactive; Giardia FBPA inh: inactive; AmpC no deterg: inactive; AmpC inh detg: inactive

Results for CCN1CCCc2cc(CN(CCN3CCOCC3)C(=S)Nc3cccc(C)c3)ccc21 ?
AMA1 RON2 block: 14µM; LmPK inhibitor: inactive; Giardia FBPA inh: inactive; AmpC no deterg: inactive; AmpC inh detg: inactive

Results for COc1ccc(OCCC(=O)Nc2nccs2)cc1 ?
AMA1 RON2 block: inactive; LmPK inhibitor: inactive; Giardia FBPA inh: inactive; AmpC no deterg: inactive; AmpC inh detg: inactive

How did N/C(=N\c1nc2ccccc2o1)NC(=O)/C=C/c1ccccc1 do in these assays?
AMA1 RON2 block: inactive; LmPK inhibitor: inactive; Giardia FBPA inh: inactive; AmpC no deterg: 5µM; AmpC inh detg: inactive

Results for CC(C)(C)N=Cc1c(O)ccc2oc3c(c12)CCCC3 ?
AMA1 RON2 block: inactive; LmPK inhibitor: inactive; Giardia FBPA inh: inactive; AmpC no deterg: inactive; AmpC inh detg: inactive

What do the screens show for `O=C(Oc1ccc(OC(=O)c2ccco2)c(S(=O)(=O)c2ccc(Br)cc2)c1)c1ccco1`?
AMA1 RON2 block: inactive; LmPK inhibitor: inactive; Giardia FBPA inh: inactive; AmpC no deterg: inactive; AmpC inh detg: inactive

How did CN(C)CCCN1c2ccc(O)cc2Sc2ccc(Cl)cc21 do in these assays?
AMA1 RON2 block: 20µM

What do the screens show for `O=C(CN1C(=O)c2ccccc2C1=O)NC(Cc1ccccc1)C(=O)O` (configuration not stated)?
AMA1 RON2 block: inactive

What do the screens show for `CCC(=O)OCCNc1cc(SCCC(=O)OC)c2nonc2c1[N+](=O)[O-]`?
AMA1 RON2 block: inactive; LmPK inhibitor: inactive; Giardia FBPA inh: inconclusive; AmpC no deterg: inactive; AmpC inh detg: inactive

What do the screens show for `c1ccc(-c2ccc(-c3nccc4ccccc34)[nH]2)cc1`?
LmPK inhibitor: 25µM; Giardia FBPA inh: inactive; AmpC no deterg: inactive; AmpC inh detg: inactive

Results for CN(C)c1ccc(CNCCC(Cc2ccccc2)c2ccco2)cc1 (configuration not stated) ?
AMA1 RON2 block: 16µM; LmPK inhibitor: inactive; Giardia FBPA inh: inactive; AmpC no deterg: inactive; AmpC inh detg: inactive

What do the screens show for `C=C(C)CC(C)(C)C`?
Giardia FBPA inh: inactive

Results for S=c1[nH]nc(-c2ccc(Br)cc2)n1Cc1ccco1 ?
AMA1 RON2 block: inactive; LmPK inhibitor: 22µM; Giardia FBPA inh: inactive; AmpC no deterg: inconclusive; AmpC inh detg: inactive

What do the screens show for `Cc1ccccc1NC1=C(Cl)C(=O)OC1OC(=O)c1ccccc1C` (configuration not stated)?
AMA1 RON2 block: inactive; LmPK inhibitor: inactive; Giardia FBPA inh: inactive; AmpC no deterg: 10µM; AmpC inh detg: 20µM

What do the screens show for `CC(=O)c1cc(C(=O)Nc2cc(C)cc(C)c2)c2ccccn12`?
AmpC inh detg: inactive

What do the screens show for `CCOC(=O)C1=C(COC(=O)Cc2c(F)cccc2Cl)NC(=O)NC1C` (configuration not stated)?
AMA1 RON2 block: inactive; AmpC no deterg: inactive; AmpC inh detg: inactive

Results for CCCC(=O)N1CCN(c2ccc(NC(=O)c3cc4ccccc4o3)cc2Cl)CC1 ?
AMA1 RON2 block: inactive; LmPK inhibitor: inactive; Giardia FBPA inh: 9.98µM; AmpC no deterg: inactive; AmpC inh detg: inconclusive

How did COc1ccc(Cl)cc1NC(=S)NCCN1CCOCC1 do in these assays?
AMA1 RON2 block: inactive; LmPK inhibitor: inactive; Giardia FBPA inh: inactive; AmpC no deterg: inactive; AmpC inh detg: inactive

What do the screens show for `O=c1ccn([C@@H]2O[C@H](CNS(=O)(=O)C3CC3)[C@@H](O)[C@H]2O)c(=O)[nH]1`?
AMA1 RON2 block: inactive

What do the screens show for `Cc1ccccc1NC(=S)NNC(=O)c1cccnc1`?
AMA1 RON2 block: inactive; LmPK inhibitor: 17.8µM; Giardia FBPA inh: inactive; AmpC no deterg: inactive; AmpC inh detg: inactive

Screening data as filed in PubChem BioAssay.
